# Data as given in PubChem BioAssay.
# Records with an inconclusive call do not appear. Activity calls are given as the source filed them.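 How the source made its calls, unless noted: active means fitted half-maximal concentration within 10 nM to 100 µM, steepness 0.5 to 2, significant signal drop, low assay interference; inactive means the rest.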
# Tests used:
# [1] = yeast TOR pathway RPL19A-GFP modulators, primary screen, cell-based, S. cerevisiae, multiplex flow cytometry (AID 1862; in the data active means percent of DMSO control GFP below about 86%;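 further: lower values mimic rapamycin by blocking the RPL19A rise seen in DMSO cells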); settings: S. cerevisiae RPL19A-GFP strain, flow cytometry fluorescence, 3 h; at 10 µM; stronger effect = lower value
# [2] = modulators of MEP2-GFP levels in yeast, primary screen, S. cerevisiae, multiplex flow cytometry (AID 1867;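 active means GFP response, as percent of the DMSO control, above the screen-wide mean plus 3 SD, about 139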;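 further: median GFP channel fluorescence of barcode-gated MEP2-GFP cells measured by flow cytometry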); settings: S. cerevisiae MEP2-GFP strain, 3 h, at 10 µM, stronger effect = higher value
# [3] = modulators of CIT2-GFP expression in yeast, primary screen, S. cerevisiae, GFP fusion, multiplex flow cytometry (AID 1870;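 active means percent response above a set limit, the screen-wide mean plus 3 SD, cut at about 130% in these data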;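 further: barcoded CIT2-GFP strain pooled with four other GFP strains with rapamycin as positive control; median GFP fluorescence per well over plate mean of DMSO wells so 100% = DMSO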); settings: 3 h, at 10 µM, stronger effect = higher value
# [4] = modulators of LAP4-GFP expression in yeast, primary screen, S. cerevisiae, multiplex flow cytometry (AID 1873;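 active means GFP signal, as percent of the solvent control, above the screen mean plus 3 SD, about 149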); settings: 3 h, at 10 µM, stronger effect = higher value
# [5] = modulators of AGP1-GFP expression in yeast TOR pathway, primary screen, cell-based, multiplex flow cytometry, S. cerevisiae (AID 1887;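 active means GFP signal above the screen-wide mean plus 3 SD, that is over about 124.5% of the solvent control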;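 further: AGP1-GFP fusion strain of S. cerevisiae within a five-strain barcoded multiplex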); settings: 3 h, at 10 µM, stronger effect = higher value
# [6] = inhibitors of CD8+ T cell-vesicle binding, pilot screen, LFA-1/ICAM-1 modulator project, MLPCN validation set, flow cytometry (AID 2523;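 active means response below a set limit, under 55% cells CD8-positive and vesicle-bound, and CD8 cells' 90th-percentile brightness under 279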;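 on vesicle binding response: mean PE anti-B7-1 fluorescence of CD8+ cells relative to row control; 100% = QL9-loaded vesicles with DMSO vehicle in the same plate row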); settings: 2C mouse CD8+ T cells, at 7 µM, stronger effect = lower value; double positive events: measured here: CD8+/vesicle+ event percentage
# [7] = target: Integrin beta-1 (Homo sapiens) + Integrin alpha-4 (Homo sapiens) (UniProt P13612+P05556); assay: inhibition of HUTS-21 binding to VLA-4, pilot screen, VLA-4 allosteric modulator project, U937 cells, HUTS-21 mAb, flow cytometry, validation set (AID 2674;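 active means inhibition above 50%, about 3 SD of the validation set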;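 further: antibody binding induced by the VLA-4 ligand LDV present at three times its Kd; 0% = LDV ligand with antibody and no compound and 100% = antibody without LDV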); settings: HUTS-21 LIBS mAb binding, at 6.7 µM, stronger effect = higher value
# Chain of Integrin beta-1 (Homo sapiens) + Integrin alpha-4 (Homo sapiens) (P05556 whole entry, looked up): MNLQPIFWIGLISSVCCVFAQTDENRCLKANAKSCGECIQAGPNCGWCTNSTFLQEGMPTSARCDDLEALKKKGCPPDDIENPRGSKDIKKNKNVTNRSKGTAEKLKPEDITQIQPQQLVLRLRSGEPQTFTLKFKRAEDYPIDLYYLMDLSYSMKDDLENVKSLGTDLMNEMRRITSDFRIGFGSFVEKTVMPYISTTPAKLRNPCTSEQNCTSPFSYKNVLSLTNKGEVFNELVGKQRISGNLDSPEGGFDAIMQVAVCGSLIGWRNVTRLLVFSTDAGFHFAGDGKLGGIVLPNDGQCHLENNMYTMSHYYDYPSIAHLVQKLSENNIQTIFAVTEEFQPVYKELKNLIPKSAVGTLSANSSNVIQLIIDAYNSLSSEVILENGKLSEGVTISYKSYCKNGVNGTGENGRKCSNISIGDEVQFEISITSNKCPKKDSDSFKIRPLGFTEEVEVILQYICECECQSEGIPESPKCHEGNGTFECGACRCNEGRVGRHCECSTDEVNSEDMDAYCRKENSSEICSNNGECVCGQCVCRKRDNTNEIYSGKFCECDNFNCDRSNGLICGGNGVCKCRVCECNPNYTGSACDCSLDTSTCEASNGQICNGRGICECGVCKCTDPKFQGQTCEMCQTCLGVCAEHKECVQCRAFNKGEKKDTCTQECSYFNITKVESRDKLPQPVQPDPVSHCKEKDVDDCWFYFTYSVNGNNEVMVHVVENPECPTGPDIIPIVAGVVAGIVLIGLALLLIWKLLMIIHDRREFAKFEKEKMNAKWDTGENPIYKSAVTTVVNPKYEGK
# Chain of Integrin beta-1 (Homo sapiens) + Integrin alpha-4 (Homo sapiens) (P13612 whole entry, looked up): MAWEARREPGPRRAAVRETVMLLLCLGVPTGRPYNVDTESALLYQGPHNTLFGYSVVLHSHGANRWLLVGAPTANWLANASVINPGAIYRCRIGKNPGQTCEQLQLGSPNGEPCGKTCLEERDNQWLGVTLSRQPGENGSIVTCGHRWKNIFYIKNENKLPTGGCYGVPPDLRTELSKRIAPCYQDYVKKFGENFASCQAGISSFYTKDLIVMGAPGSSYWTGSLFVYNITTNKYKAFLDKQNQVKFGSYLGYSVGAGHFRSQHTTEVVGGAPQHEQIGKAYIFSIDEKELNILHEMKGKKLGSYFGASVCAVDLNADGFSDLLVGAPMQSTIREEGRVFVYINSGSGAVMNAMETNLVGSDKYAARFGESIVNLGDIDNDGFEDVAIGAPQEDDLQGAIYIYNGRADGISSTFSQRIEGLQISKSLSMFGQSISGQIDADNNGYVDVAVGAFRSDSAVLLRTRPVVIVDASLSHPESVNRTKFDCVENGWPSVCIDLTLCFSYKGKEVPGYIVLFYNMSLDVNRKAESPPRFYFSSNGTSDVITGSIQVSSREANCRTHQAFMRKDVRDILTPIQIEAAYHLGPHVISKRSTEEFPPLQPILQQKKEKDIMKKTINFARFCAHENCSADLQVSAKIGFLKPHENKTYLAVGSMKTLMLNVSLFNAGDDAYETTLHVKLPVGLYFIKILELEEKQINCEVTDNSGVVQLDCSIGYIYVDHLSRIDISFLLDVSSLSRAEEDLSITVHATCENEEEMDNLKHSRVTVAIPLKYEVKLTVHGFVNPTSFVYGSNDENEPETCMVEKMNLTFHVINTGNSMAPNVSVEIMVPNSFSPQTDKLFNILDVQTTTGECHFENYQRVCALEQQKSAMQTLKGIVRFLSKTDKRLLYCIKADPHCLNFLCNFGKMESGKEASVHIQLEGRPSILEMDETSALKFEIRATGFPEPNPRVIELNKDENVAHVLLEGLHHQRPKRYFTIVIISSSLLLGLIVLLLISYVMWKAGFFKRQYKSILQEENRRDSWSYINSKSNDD
# [8] = superoxide lowering in aged yeast cells, pilot screen, validation compound set (AID 2706;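 active means superoxide response below 65% of plate, a cut near 3 SD across the whole screen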;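 further: yeast exposed to compound for one week at 30 degrees C before staining; 100% = mean of all compound wells on the same plate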); settings: S. cerevisiae aging, superoxide DHE fluorescence; at 10 µM; stronger effect = lower value
# [9] = target: Beta-adrenergic receptor kinase 1 (Homo sapiens) (UniProt P25098); assay: GRK2 binders displacing RNA aptamer, biochemical, validation, human GRK2, bead flow cytometry (AID 488806;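 active means aptamer binding inhibition above 30%, about 3 SD of noise from non-fluorescent compounds; inactive means inhibition at or below 30%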); settings: bead-bound GRK2, FAM-aptamer displacement, at 10 µM, stronger effect = higher value
# [10] = target: Beta-2 adrenergic receptor (Homo sapiens) (UniProt P07550); assay: beta2AR agonists driving receptor internalization, pilot screen, cell-based, FAP fluorogen, flow cytometry, validation set (AID 504459;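 active means percent response above 42, roughly 3 SD of non-fluorescent test compounds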;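 further: agonist-driven loss of surface beta2AR via internalization measured by FAP dye flow cytometry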); settings: Am2.2-beta2AR cells, FAP surface receptor flow cytometry; at 10 µM; stronger effect = higher value
# Chain of Beta-2 adrenergic receptor (Homo sapiens) (P07550 whole entry, looked up): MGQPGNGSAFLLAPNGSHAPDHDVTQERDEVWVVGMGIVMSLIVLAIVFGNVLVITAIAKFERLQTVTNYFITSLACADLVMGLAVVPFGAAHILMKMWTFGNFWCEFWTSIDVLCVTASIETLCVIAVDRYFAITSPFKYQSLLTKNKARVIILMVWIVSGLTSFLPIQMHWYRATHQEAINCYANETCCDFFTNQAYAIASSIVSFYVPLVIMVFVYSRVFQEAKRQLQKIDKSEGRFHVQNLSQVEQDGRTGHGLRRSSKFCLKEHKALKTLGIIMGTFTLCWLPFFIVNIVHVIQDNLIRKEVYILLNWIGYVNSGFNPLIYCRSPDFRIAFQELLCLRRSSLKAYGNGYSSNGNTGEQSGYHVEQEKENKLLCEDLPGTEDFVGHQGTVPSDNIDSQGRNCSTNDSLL
# [11] = yeast V-ATPase proton transport modulators, S. cerevisiae, pHLuorin, HTS validation (AID 504600; in the data active means response above about 15%;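 further: plate controls were DMSO for no effect and reference compound for full effect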); settings: S. cerevisiae pHLuorin cytosolic pH, at 10 µM, stronger effect = higher value
# [12] = tested on: anti-desmoglein-3 scFv antibody binding to human DSG3; assay: inhibitors of anti-DSG3 scFv binding to DSG3, pilot screen, biochemical, validation compound set, bead-based, flow cytometry (AID 588368;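 active means binding below the plate cutoff, the plate median minus 3 SD, with a reading above zero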;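 further: signal is the median channel fluorescence of bead-bound GFP antibody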); settings: Protein G beads, DSG3-Fc, scFv-GFP binding, at 10 µM, stronger effect = lower value
# [13] = tested on: Botulinum neurotoxin type F light chain protease (Clostridium botulinum); assay: Botulinum neurotoxin type F light chain protease inhibition, multiplex microsphere flow cytometry, validation set (AID 588459; call rule not given here); settings: multiplex microsphere protease substrate cleavage assay, at 10 µM, stronger effect = higher value
# [14] = target: Botulinum neurotoxin type A (Clostridium botulinum) (UniProt P0DPI0); assay: BoNT/A light chain protease inhibitors, biochemical, multiplex microsphere flow cytometry, validation set (AID 588460; call rule not given here); settings: at 10 µM, stronger effect = higher value
# Chain of Botulinum neurotoxin type A (Clostridium botulinum) (P0DPI0 whole entry, looked up): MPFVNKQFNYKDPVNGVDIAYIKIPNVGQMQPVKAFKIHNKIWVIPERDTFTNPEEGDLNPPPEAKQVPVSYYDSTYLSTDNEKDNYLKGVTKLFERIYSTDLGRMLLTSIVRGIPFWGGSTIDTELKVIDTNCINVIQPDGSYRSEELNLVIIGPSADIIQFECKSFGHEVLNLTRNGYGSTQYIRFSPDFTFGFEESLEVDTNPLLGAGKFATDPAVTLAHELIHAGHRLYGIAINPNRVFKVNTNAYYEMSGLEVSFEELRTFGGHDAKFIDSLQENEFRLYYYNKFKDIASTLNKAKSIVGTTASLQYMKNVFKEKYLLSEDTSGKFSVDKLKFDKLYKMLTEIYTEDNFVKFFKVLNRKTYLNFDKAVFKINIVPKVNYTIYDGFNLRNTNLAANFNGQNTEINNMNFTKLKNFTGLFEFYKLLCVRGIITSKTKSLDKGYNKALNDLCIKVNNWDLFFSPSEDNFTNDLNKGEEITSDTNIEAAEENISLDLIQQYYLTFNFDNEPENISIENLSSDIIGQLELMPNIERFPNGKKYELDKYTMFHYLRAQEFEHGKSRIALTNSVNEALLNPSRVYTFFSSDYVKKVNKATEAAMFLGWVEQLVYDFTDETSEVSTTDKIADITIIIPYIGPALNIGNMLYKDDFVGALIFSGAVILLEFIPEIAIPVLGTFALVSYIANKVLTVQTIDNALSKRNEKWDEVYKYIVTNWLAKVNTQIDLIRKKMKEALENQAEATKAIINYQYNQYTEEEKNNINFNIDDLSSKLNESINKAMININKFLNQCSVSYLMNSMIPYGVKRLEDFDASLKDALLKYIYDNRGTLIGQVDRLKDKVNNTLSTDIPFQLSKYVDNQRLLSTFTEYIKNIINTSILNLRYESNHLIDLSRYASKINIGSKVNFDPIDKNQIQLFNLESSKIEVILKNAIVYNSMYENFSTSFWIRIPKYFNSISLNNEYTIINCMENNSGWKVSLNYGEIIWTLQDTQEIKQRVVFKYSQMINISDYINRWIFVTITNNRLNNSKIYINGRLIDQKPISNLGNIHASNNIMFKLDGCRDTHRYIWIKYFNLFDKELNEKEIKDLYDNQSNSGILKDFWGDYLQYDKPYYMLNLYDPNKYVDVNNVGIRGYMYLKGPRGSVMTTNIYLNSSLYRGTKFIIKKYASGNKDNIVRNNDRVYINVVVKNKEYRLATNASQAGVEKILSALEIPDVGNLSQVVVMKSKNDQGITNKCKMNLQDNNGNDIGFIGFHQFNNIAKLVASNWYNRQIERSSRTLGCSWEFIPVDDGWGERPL
# [15] = target: Lethal factor (Bacillus anthracis) (UniProt P15917); assay: Lethal factor protease inhibitors, Bacillus anthracis, multiplex microsphere cleavage assay, validation set (AID 588461; call rule not given here); settings: flow cytometry, at 10 µM, stronger effect = higher value
# Chain of Lethal factor (Bacillus anthracis) (P15917 whole entry, looked up): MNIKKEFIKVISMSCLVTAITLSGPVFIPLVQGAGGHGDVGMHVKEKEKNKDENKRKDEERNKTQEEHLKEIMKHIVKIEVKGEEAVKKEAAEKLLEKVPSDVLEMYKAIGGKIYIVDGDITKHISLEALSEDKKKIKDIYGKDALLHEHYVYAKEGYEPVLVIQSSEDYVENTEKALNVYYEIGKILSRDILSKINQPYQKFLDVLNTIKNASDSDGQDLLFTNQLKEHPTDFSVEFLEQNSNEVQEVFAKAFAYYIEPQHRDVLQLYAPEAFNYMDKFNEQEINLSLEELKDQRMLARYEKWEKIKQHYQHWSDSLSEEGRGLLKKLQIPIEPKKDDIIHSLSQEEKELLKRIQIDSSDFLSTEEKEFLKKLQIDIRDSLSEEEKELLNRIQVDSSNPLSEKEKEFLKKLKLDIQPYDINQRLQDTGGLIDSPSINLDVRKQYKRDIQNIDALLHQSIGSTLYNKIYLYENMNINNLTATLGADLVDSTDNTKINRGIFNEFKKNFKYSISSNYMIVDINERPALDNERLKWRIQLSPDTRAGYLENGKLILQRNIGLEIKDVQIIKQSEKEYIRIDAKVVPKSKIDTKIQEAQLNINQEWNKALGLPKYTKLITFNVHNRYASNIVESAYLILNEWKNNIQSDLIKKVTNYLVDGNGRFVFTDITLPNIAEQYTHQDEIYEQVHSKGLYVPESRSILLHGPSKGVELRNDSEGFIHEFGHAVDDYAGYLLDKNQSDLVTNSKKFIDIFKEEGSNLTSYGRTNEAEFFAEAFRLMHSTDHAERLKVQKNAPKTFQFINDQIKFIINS
# [16] = inhibitors of fungal efflux pumps CDR1, CDR2, MDR1, pilot screen, validation compound set, multiplex, phenotypic (AID 588506;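 active means efflux inhibition above 0.42, the validation set average plus 4 SD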;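 further: Nile Red retained in cells so higher fluorescence means more efflux inhibition; 0 = negative control wells and 1 = enniatin B 25 µM full block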); settings: S. cerevisiae pump-expressing triplex, Nile Red efflux flow cytometry; at 10 µM; stronger effect = higher value
# [17] = target: ATP-binding cassette sub-family B member 6 (Homo sapiens) (UniProt Q9NP58); assay: ABCB6 transporter inhibitors, pilot screen, K562-ABCB6 cells, flow cytometry, validation set (AID 588550;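 active means inhibition above the screen-wide mean plus 3 SD, about 51%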;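 further: 0% = DMSO wells and 100% = benzethonium chloride 70 µM positive control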); settings: K562-ABCB6 porphyrin accumulation, 1 h, at 10 µM, stronger effect = higher value
# [18] = promoters of myeloid differentiation in arrested cells, primary screen, cell-based, GFP/MAC1 double positive, flow cytometry, validation set (AID 588685;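 active means differentiation response of at least 50%, scaled between solvent and reference control, from cells with both markers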;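 further: compound exposure lasts four days before antibody staining and flow analysis; 0% = DMSO wells and 100% = 5 µM fulvestrant positive control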); settings: ER-HoxA9 marrow cells, stronger effect = higher value
# [19] = target: GTPase HRas (Homo sapiens) (UniProt P01112); assay: inhibitors of GTP binding to wildtype Ras, dose response, biochemical, multiplex bead flow cytometry (AID 1335); settings: bead-based flow cytometry, Bodipy-GTP binding to GST-Ras; at 100 µM (top of the series)
# Chain of GTPase HRas (Homo sapiens) (P01112 whole entry, looked up): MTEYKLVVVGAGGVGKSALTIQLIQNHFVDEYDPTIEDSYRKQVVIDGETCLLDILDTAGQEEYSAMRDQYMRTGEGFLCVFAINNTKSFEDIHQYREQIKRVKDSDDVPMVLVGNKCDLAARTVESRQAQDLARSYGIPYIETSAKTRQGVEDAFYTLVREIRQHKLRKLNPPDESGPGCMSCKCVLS
# [20] = target: AP-2 complex subunit beta (Homo sapiens) (UniProt P63010); assay: inhibitors of arrestin peptide binding to AP2, pilot screen, biochemical, validation set, GST-AP2 beads, flow cytometry (AID 504541;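 active means inhibition above 54%, about 3 SD of non-fluorescent compounds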;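 further: AP2 carries R879A mutation and is captured from E. coli lysate; bead-bound FITC arrestin peptide fluorescence measuring arrestin peptide binding to AP2; 0% = DMSO wells and 100% = excess unlabeled arrestin peptide control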); settings: FITC arrestin peptide, at 10 µM, stronger effect = higher value
smiles,measurement,setting,value
O=C1C(=O)c2ccccc2-c2ccccc21,percent of DMSO control GFP,[1],73.2% (active)
same,GFP response vs DMSO,[2],126% (inactive)
same,percent response of DMSO control,[3],92.9% (inactive)
same,GFP response vs DMSO,[4],60.6% (inactive)
same,"GFP response, % of DMSO",[5],36.3% (inactive)
same,double positive events,[6],61.3%
same,vesicle binding response,[6],176% (inactive)
same,inhibition,[7],-0.43% (inactive)
same,superoxide response (% of plate),[8],83% (inactive)
same,aptamer binding inhibition,[9],67% (active)
same,response,[10],112% (active)
same,response,[11],0.26% (inactive)
same,binding (% of control),[12],98.9% (inactive)
same,inhibition,[13],5.3% (inactive)
same,inhibition,[14],0.6% (inactive)
same,inhibition,[15],-4.7% (inactive)
same,efflux inhibition (fraction of control),[16],2.06 (active)
same,inhibition,[17],-64% (inactive)
same,differentiation response,[18],100% (active)
CC1(C)CC(n2[nH]c(=O)c3c2NC(=O)CSC3c2ccccc2)CCO1 (stereo unspecified),"GTP binding, percent of control",[19],86.2%
O=C(O)c1cn(Cc2ccc(Cl)cc2)c2ccccc12,"GTP binding, percent of control",[19],89.3%
O=c1[nH]c(=S)[nH]c(O)c1N=Nc1ccc(S(=O)(=O)N2CCc3ccccc32)cc1,"GTP binding, percent of control",[19],95.9%
CCCCN1C(=O)/C(=C\c2ccco2)C(=O)N(CCc2ccccc2)C1=O,"GTP binding, percent of control",[19],131%
C#C[C@]1(O)CC[C@H]2[C@@H]3CCC4=CC(=O)CC[C@]4(C)[C@H]3CC[C@@]21C,percent of DMSO control GFP,[1],88.7% (inactive)
same,GFP response vs DMSO,[2],140% (active)
same,percent response of DMSO control,[3],106% (inactive)
same,GFP response vs DMSO,[4],80.9% (inactive)
same,"GFP response, % of DMSO",[5],87.7% (inactive)
same,double positive events,[6],64.1%
same,vesicle binding response,[6],255% (inactive)
same,inhibition,[7],3.55% (inactive)
same,superoxide response (% of plate),[8],97.8% (inactive)
same,aptamer binding inhibition,[9],1% (inactive)
same,response,[10],-8% (inactive)
same,inhibition,[20],14.2% (inactive)
same,response,[11],-3.36% (inactive)
same,binding (% of control),[12],102% (inactive)
same,inhibition,[13],2.5% (inactive)
same,inhibition,[14],-0.5% (inactive)
same,inhibition,[15],-1.2% (inactive)
same,efflux inhibition (fraction of control),[16],0.3 (inactive)
same,inhibition,[17],9% (inactive)
same,differentiation response,[18],-0.82% (inactive)
COCCCn1c(N)c(C(=O)Nc2sc3c(c2C(=O)OC)CCCC3)c2nc3ccccc3nc21,"GTP binding, percent of control",[19],51.7%
O=C(O)c1cn(Cc2ccccc2F)c2ccccc12,"GTP binding, percent of control",[19],106%
O=C(O)c1cn(Cc2ccccc2Cl)c2ccccc12,"GTP binding, percent of control",[19],82.2%
CN1C(=O)N(C)C(=O)C2(Cc3c(ccc4ccccc34)N(C)C2)C1=O,"GTP binding, percent of control",[19],82.6%
COc1ccc(-c2cc(=NCCCCCC(=O)O)c3cc(C)ccc3o2)cc1,"GTP binding, percent of control",[19],66.2%
CC(Oc1ccc(-c2ccccc2)cc1)C(=O)O (stereo unspecified),"GTP binding, percent of control",[19],172%
Cc1nc2c(=O)n(C)c(=O)nc-2n(C)n1,"GTP binding, percent of control",[19],98.5%
O=C(O)c1cn(Cc2ccc(F)cc2)c2ccccc12,"GTP binding, percent of control",[19],112%
